Tests used:
Assay in all cases: DAPPL (digital affinity profiling via proximity ligation, sequencing); 10 mM Tris-HCl pH 7.5, 50 mM NaCl, 1 mM DTT, 4% glycerol, room temperature, 30 min; GST-TFs on glutathione beads, 16-mer random dsDNA library, 0.1% formaldehyde crosslink after washing; high values mean tight binding
Settings in all cases: protein: recombinant; tags: N-terminal GST; dsDNA, one strand shown
FLI1 = molecular target: T1, FLI1 (Homo sapiens, UniProt Q01543 1-452)
T1 sequence: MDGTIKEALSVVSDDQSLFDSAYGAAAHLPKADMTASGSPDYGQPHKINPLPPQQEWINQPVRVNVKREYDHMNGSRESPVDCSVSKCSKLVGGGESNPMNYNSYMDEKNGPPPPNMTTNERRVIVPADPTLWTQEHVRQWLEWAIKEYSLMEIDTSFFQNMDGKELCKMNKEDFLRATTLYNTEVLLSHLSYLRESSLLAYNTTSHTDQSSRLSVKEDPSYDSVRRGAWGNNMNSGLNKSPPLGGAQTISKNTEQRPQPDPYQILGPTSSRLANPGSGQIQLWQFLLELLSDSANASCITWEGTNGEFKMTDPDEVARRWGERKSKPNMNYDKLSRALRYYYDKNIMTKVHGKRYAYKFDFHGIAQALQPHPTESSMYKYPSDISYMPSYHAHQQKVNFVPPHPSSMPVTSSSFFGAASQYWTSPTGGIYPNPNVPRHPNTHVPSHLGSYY
Method in brief: (§1)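 Binding signal is defined as a hexamer's read frequency for one factor over its frequency for the tag-only sample. To obtain reads, GST-fused human transcription factors were expressed in yeast, captured on glutathione beads, barcoded with DNA and pooled with that sample. Pools met 200 nmole of a 16-mer random double-stranded DNA library in Tris/NaCl/DTT/glycerol buffer for 30 min at room temperature before washing, 0.1% formaldehyde crosslinking, proximity ligation (BsaI/T4 ligase, 1 h, 37 °C), PCR and Illumina NextSeq500 sequencing.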

ELK1 = molecular target: T2, ELK1 (Homo sapiens, UniProt P19419 1-428)
T2 sequence: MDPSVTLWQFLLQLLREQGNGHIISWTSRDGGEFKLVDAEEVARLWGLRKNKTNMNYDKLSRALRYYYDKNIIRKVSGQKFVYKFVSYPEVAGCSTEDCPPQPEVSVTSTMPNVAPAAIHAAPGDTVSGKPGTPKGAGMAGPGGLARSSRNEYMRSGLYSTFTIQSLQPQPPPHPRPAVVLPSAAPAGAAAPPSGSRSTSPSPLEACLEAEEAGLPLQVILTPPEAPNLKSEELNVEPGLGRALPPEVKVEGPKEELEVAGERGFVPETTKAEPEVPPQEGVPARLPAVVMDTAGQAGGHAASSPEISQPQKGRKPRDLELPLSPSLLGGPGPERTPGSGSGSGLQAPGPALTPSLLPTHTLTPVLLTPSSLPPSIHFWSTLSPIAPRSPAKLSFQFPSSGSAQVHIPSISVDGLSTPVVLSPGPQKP
Method in brief: as §1

GABPA = molecular target: T3, GABPA (Homo sapiens, UniProt Q06546 1-454)
T3 sequence: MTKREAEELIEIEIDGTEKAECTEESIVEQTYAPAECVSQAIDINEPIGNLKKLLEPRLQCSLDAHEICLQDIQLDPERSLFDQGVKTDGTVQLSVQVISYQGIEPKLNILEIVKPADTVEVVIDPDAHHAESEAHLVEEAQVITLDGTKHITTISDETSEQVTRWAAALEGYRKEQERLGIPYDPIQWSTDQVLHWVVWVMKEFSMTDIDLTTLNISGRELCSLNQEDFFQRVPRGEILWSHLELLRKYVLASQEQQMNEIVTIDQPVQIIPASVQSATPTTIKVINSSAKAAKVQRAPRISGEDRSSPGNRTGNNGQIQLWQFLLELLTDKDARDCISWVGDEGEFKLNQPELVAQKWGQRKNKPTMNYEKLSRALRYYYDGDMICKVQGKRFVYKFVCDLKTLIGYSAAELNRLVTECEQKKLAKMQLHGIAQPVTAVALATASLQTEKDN
Method in brief: as §1

ERG = molecular target: T4, ERG (Homo sapiens, UniProt P11308 1-479)
T4 sequence: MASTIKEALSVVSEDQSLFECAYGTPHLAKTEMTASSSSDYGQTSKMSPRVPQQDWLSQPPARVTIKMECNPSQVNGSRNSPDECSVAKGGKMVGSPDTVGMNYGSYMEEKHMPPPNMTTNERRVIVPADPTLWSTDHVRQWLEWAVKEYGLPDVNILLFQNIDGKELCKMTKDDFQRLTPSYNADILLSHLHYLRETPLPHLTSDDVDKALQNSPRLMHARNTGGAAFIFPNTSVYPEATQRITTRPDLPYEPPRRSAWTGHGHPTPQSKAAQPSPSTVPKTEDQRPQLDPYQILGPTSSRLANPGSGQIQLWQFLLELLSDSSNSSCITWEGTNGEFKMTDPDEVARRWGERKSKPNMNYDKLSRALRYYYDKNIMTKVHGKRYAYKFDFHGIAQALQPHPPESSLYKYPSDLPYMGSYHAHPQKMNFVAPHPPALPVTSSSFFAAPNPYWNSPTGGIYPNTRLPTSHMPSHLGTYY
Method in brief: as §1

ELF1 = ELF1 (Homo sapiens, UniProt P32519 1-619)
Method in brief: as §1

EHF = molecular target: T5, EHF (Homo sapiens, UniProt Q9NZC4 1-300)
T5 sequence: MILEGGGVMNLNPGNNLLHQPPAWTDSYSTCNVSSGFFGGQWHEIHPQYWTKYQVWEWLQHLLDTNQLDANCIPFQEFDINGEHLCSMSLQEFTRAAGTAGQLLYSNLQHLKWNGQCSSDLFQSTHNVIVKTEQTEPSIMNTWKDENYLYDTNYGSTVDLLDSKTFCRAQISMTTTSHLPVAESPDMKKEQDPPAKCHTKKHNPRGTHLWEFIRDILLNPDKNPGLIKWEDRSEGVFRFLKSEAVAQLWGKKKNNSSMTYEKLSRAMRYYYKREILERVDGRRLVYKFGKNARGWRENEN
Method in brief: as §1

SPI1 = SPI1 (Homo sapiens, UniProt P17947 1-270)
Method in brief: as §1

SPIB = SPIB (Homo sapiens, UniProt Q01892 1-262)
Method in brief: as §1

ELK3 = molecular target: T6, ELK3 (Homo sapiens, UniProt P41970 1-407)
T6 sequence: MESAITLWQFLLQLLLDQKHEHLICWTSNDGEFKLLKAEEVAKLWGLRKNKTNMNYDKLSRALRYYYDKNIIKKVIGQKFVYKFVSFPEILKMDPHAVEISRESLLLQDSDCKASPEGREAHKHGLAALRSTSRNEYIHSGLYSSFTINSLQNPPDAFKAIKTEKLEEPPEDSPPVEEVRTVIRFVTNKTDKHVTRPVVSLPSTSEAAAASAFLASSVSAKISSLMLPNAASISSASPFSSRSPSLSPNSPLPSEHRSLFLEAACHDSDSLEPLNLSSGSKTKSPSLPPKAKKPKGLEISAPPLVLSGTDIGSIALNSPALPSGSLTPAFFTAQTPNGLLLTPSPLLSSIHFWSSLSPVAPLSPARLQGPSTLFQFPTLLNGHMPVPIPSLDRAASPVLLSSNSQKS
Method in brief: as §1

Chain of ELF1 (P32519 whole entry): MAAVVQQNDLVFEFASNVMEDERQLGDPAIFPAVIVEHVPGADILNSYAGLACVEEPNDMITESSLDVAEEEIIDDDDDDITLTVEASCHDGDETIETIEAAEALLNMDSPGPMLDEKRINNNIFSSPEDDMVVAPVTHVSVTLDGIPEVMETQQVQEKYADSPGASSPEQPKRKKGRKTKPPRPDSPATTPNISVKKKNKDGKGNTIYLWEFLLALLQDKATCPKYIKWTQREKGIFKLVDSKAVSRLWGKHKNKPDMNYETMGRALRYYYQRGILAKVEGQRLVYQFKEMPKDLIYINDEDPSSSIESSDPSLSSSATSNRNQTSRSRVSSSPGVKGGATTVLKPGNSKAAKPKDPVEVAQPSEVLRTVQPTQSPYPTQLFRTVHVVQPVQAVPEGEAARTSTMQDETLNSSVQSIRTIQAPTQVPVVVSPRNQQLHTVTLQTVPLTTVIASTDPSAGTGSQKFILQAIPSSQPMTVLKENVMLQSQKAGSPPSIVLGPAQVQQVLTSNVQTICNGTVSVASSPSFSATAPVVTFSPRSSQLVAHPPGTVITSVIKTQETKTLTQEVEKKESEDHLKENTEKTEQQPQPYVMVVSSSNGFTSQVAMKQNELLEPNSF
Chain of SPIB (Q01892 whole entry): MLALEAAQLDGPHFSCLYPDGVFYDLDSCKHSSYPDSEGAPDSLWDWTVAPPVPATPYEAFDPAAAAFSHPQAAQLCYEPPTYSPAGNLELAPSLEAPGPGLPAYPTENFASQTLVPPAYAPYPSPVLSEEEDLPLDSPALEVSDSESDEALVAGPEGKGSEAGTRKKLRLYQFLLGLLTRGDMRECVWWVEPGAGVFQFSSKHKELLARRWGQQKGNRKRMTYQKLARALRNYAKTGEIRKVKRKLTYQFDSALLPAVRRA

## ACCATT
FLI1
  binding signal: 1.22 fold enrichment (6-mer frequency, TF over GST control)
ELK1
  binding signal: 1.11 fold enrichment (6-mer frequency, TF over GST control)
GABPA
  binding signal: 1.1 fold enrichment (6-mer frequency, TF over GST control)
ERG
  binding signal: 1.12 fold enrichment (6-mer frequency, TF over GST control)
ELF1
  binding signal: 1.1 fold enrichment (6-mer frequency, TF over GST control)
EHF
  binding signal: 1.11 fold enrichment (6-mer frequency, TF over GST control)
SPI1
  binding signal: 1.16 fold enrichment (6-mer frequency, TF over GST control)
SPIB
  binding signal: 1.11 fold enrichment (6-mer frequency, TF over GST control)
ELK3
  binding signal: 1.28 fold enrichment (6-mer frequency, TF over GST control)
